Reference: PubChem BioAssay AID624330 (Southern Research Specialized Biocontainment Screening …, 2012)
About 2,100 (0.62%) of roughly 340,000 compounds were called active.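 Rule for the calls: active = first-screen hits whose inhibition reached a set limit at any dose in the follow-up dose series; inconclusive = inhibition above the set first-screen limit but never retested; inactive = the rest.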 The list is a sample of the results. Measured potencies and affinities stand elsewhere.

target: Rac GTPase-activating protein 1 (Homo sapiens) (UniProt Q9H0H5); assay: MgcRacGAP GTPase-activating activity inhibitors, confirmation, biochemical, ADP Hunter fluorescence, primary and confirmatory (AID 624330); conditions: MgcRacGAP-stimulated Rac1 GTP hydrolysis, at 30 µM, active compounds read high, GST-tagged Rac1 F28L mutant substrate;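 note: fluorescence reports GDP produced by GAP-driven GTP hydrolysis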
Sequence (Q9H0H5 whole entry, looked up): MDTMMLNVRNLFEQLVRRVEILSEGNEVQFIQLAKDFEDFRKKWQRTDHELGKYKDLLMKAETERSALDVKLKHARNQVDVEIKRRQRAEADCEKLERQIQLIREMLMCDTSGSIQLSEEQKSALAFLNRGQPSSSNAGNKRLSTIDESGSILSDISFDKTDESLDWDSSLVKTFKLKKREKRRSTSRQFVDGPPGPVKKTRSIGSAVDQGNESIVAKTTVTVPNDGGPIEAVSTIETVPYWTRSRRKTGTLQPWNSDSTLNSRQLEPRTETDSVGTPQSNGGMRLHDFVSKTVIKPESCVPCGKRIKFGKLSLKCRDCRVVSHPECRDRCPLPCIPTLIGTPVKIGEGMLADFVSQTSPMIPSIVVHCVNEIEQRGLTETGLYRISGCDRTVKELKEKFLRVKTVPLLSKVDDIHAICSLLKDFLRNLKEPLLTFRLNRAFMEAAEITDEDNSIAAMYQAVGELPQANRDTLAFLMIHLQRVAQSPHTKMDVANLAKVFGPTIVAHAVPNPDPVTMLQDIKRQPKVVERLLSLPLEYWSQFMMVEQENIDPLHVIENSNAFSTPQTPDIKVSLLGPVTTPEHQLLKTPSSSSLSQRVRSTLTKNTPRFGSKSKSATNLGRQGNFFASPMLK

inhibition, inactive:
Cc1cc(OCC(=O)NCC(c2ccc(F)cc2)N2CCOCC2)ccc1Cl (stereo unspecified) 3.16%, O=C(CCc1ccc(S(=O)(=O)N2CCOCC2)cc1)Oc1ccccc1 8.54%, CN(C)c1cc(NC(=O)CN2CCOCC2)c2ccccc2n1 0.97%, CCCCc1nc2ccccc2c(NC(=O)CNC(C)(C)C)c1CCC 20.5%, CN1CCN(CC(=O)Nc2cc(N(C)C)nc3ccccc23)CC1 27.1%, O=C(CN1CCCCC1)Nc1c2c(nc3ccccc13)N(c1ccccc1)CC2 20.7%, CCCCc1nc2ccccc2c(NC(=O)CN2CCCC2)c1CCC 28.9%, O=C(CN1CCCC1)Nc1c2c(nc3ccccc13)N(Cc1ccccc1)CC2 3.93%, CCCn1c(=O)c(C(=O)NCC2CCCO2)c(O)c2ccccc21 (stereo unspecified) 5.01%, O=C1c2ccccc2C(=O)N1CCCCNc1ccccc1 -2.64%, COC(=O)c1sc2ncccc2c1OCc1ccc(Cl)cc1 1.91%, N#C/C(=C\c1ccc2c(c1)OCCO2)C(=O)NC1CCCCC1 4%, C=CCOC(=O)COc1ccc2c(C)c(C)c(=O)oc2c1C -6.38%, COCCNC(=O)c1cc2c(=O)[nH]c3ccccc3c2s1 6.07%, CCOc1ccc(/C=N/Nc2ccc(C(F)(F)F)cc2[N+](=O)[O-])cc1O 13.1%, O=C(CCc1nc2ccccc2c(=O)[nH]1)Nc1ccc(F)c([N+](=O)[O-])c1 2.61%, CCC1=Nc2cc(C(=O)O)ccc2Sc2ccc(Cl)cc21 6.46%, Clc1ccc(C2=Nc3cc(Cl)ccc3OC2)cc1 12.9%, CCOc1ccc2nc(SCC(=O)NCc3ccc(OC)cc3)[nH]c2c1 6.56%, Cc1ccc2c(c1)N(C(=O)CCC(=O)N1CCN(c3ccccc3)CC1)CCO2 11.2%, COc1ccc(/C=N/NC(=O)CNC(=O)C2COc3ccccc3O2)cc1OC (stereo unspecified) 6.43%, CCN(CC)c1ccc(/C=N/NC(=O)CNC(=O)C2COc3ccccc3O2)c(O)c1 (stereo unspecified) 5%, COc1ccc(/C=N\NC(=O)CNC(=O)C2COc3ccccc3O2)cc1[N+](=O)[O-] (stereo unspecified) 5.39%, O=C(CNC(=O)C1COc2ccccc2O1)N/N=C\c1cccc(O)c1 (stereo unspecified) 3.96%, CCOC(=O)N1CCN(C(=O)COC(=O)c2cc(C)ccc2C)CC1 -2.55%, CCOc1ccccc1NC(=O)CN(c1ccc(C)cc1)S(=O)(=O)c1c(C)n[nH]c1C 0.88%, Cc1cc(C(=O)O)ccc1NCc1ccncc1 7.32%, COCCN(CC(=O)NC1CCCCC1)C(=O)CCCC(=O)Nc1ccccn1 -5.13%, COC(=O)c1ccc(C(=O)OC)c(NC(=S)N2CCCCC2C)c1 (stereo unspecified) 8.35%, O=C(CN1CCN(c2ccccc2)CC1)NC(=O)NCc1ccco1 5.31%, O=C(CN1CCN(c2ccc(F)cc2)CC1)NC(=O)NCc1ccco1 -4.47%, COc1ccc(N2CCN(CC(=O)Nc3ccc(C)cc3Br)CC2)cc1 -18.4%, Cc1ccc(NC(=O)NC(=O)CN2CCC(C(N)=O)CC2)c(C)c1 -2.71%, Cc1ccccc1NC(=O)c1ccccc1NC(=O)c1ccco1 4.69%, Cn1cccc1C(=O)OCc1ccc(F)cc1 5.26%, COc1ccc(/C=N/NC(=O)c2c(C)nc3ccccn23)cc1[N+](=O)[O-] 0.27%, Cc1ccn2c(C(=O)N/N=C/c3ccc(Cl)cc3)c(C)nc2c1 8.94%, Cc1nc2ccccn2c1C(=O)N/N=C/c1ccc(F)cc1 6.23%, COc1ccc(OC)c(/C=N\NC(=O)c2c(C)nc3cc(C)ccn23)c1 -1.68%, CN(CC1CCOCC1)C(=O)CC1C(=O)NCCN1Cc1cccc(Oc2ccccc2)c1 (stereo unspecified) -8.59%, O=C(CSc1nnc(CNC(=O)c2c(F)cccc2F)o1)NCCc1ccccc1 6.85%, CCN1C(=O)[C@@H]2[C@H](C1=O)[C@@H]1C(=O)Nc3ccccc3C(=O)N1[C@@H]2c1ccc(OC)cc1 3.37%, O=C(Nc1ccccc1C(=O)NCCc1ccccc1)c1cnccn1 8.13%, N#Cc1cc(-c2ccccc2)cnc1Sc1ccccc1 -2.07%, CCN(CC)CCCNC(=O)Cc1c(C(=O)O)n(C)c2ccccc12 7.17%, c1ccc(C(CN2CCOCC2)c2ccccc2)cc1 14.5%, CC(=O)c1ccc(N2CCN(CC(O)COC(c3ccccc3)c3ccccc3C)CC2)cc1 (stereo unspecified) 12.8%, CCN1CCN(CC(O)COC(c2ccccc2)c2ccccc2)CC1 (stereo unspecified) 0.21%, OC(COC(c1ccccc1)c1ccccc1)CN1CCCCC1 (stereo unspecified) 6.55%, Cc1ccccc1C(OCC(O)CN1CCC(C(N)=O)CC1)c1ccccc1 (stereo unspecified) 6.34%, CCOC(=O)N1CCN(CC(c2ccccc2)c2ccccc2)CC1 20.9%, Cc1nnsc1C(=O)Nc1ccc(S(=O)(=O)N2CCCC(C)C2)cc1 (stereo unspecified) -21.6%, Cc1cc([N+](=O)[O-])nn1CC(=O)NCc1ccc(Cl)cc1 0.89%, COC(=O)Cc1c(OC)ccn(CCc2c[nH]c3ccccc23)c1=O 8.25%, CN1C(=O)C(C)(C)c2cc(S(=O)(=O)N3CCCC(C(=O)NCc4ccc(F)cc4)C3)ccc21 (stereo unspecified) 17.2%, CCC(CC)C(=O)Nc1ccc(C(=O)Nc2cc(C)on2)cc1 5%, COc1ccc(CNC(=O)C(=O)NCC2OCCCN2S(=O)(=O)c2cccs2)cc1 (stereo unspecified) 8.22%, COc1cc(C2Nn3c(nnc3-c3ccccc3OC)S2)ccc1O (stereo unspecified) 3.42%, N#CC1=C(N)OC(c2ccccc2)=C(C#N)C1c1ccc2c(c1)OCO2 (stereo unspecified) -0.39%, CC(C)Cc1ccc(C(=O)NCCOc2ccccc2)o1 5.6%, CNC(=O)c1c(NC(=O)c2ccc(S(=O)(=O)N3CC(C)OC(C)C3)cc2)sc2c1CCN(C(C)C)C2 (stereo unspecified) 11.2%
